High-throughput results as filed in PubChem.
Compounds with a hit are over-represented: about 3.3% of the library has one in this group of screens.
AmpC inh no detg = AmpC beta-lactamase inhibition without detergent; Potency, µM (series often up to 57.1 µM), for the others: top-dose activity change, negative = inhibition, usual class: inhibitors; P00811; actives 0.52% (n = 330,000); AmpC nitrocefin hydrolysis, absorbance 480 nm, 0.0001% Triton;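 note: plate controls were no compound for no effect and no enzyme for full effect; nearly all actives have a fitted effect of over 20% in size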
Target sequence (P00811 whole entry, looked up): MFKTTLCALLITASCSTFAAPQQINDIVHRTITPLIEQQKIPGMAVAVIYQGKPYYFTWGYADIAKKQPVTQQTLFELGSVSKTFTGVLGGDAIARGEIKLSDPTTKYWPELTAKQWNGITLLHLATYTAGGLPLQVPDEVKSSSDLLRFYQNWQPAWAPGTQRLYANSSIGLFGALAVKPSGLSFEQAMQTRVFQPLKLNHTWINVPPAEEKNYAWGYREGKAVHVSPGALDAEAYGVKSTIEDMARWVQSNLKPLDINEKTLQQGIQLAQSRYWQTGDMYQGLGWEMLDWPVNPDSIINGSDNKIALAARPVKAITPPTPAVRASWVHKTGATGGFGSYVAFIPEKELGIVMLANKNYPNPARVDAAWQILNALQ
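20 mM phosphate pH 7.0 + 0.01% (detergent screen) or 0.0001% Triton X-100; 5.3 nM AmpC reagent; cpd preinc 15 min RT; nitrocefin (800 uM stock) to start; A480 q20 s × 4 min; Activity was normalised to no-enzyme and no-compound control wells.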
AmpC inh detg = blocks E. coli AmpC beta-lactamase in detergent assay; actives 0.041% (n = 370,000); Potency, µM (doses to about 114 µM), for the others: at the top dose activity change, negative = inhibition, hits mostly inhibitors; P00811; AmpC hydrolysis of nitrocefin, absorbance 480 nm, 0.01% Triton;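 note: 0% = no-compound wells and -100% = no-enzyme wells; nearly all actives have a fitted effect of over 25% in size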
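AmpC (5.3 nM in the dispensed reagent) in 20 mM phosphate pH 7.0 with 0.01% (detergent screen) or 0.0001% Triton X-100 was preincubated with compounds for 15 min at room temperature. Nitrocefin was then added from an 800 uM solution, and hydrolysis was followed at 480 nm.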
Sm TGR block = S. mansoni TGR enzyme inhibition. Potency, µM (highest dose often 114 µM), for inactives: at the highest dose activity change, negative = inhibition, most hits filed as inhibitors. actives 3% (n = 360,000). Q962Y6. purified TGR, DTNB reduction, TNB absorbance 405 nm; note: nearly all actives have a fitted effect of over 60% in size
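First, TGR (20 nM dispensed) and NADPH were mixed with compound. Second, a 15 min room-temperature incubation followed. Third, further NADPH and then DTNB were added to start the reaction. Finally, TNB absorbance was monitored kinetically.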
Active calls of the source: *. Calls come from the whole dose curve; as a rule, active = well fitted curve in the direction sought with a large enough effect; inconclusive = small, poorly fitted or top-dose-only effect, or another doubt; inactive = no such curve, though single readings can be large; an effect the other way counts as inactive or inconclusive. Unless noted, % is set by controls: 0 for no effect and ±100 for the full control effect; potency is the fitted concentration of half-maximal effect.

Results for COc1cccc(NC(=O)C2CCC(CNS(=O)(=O)c3ccc4c(c3)CCCC(=O)N4)CC2)c1 (stereo not given) ?
AmpC inh detg: 2.7%; Sm TGR block: -1.3%

Results for COc1ccc(NC(=O)CSc2oc(-c3ccc(F)cc3)nc2S(=O)(=O)c2ccc(C)cc2)c(OC)c1 ?
AmpC inh detg: 5.6%; Sm TGR block: 44.7µM*

How did CCOc1ccc(CNS(=O)(=O)c2ccc(-c3ccc(=O)[nH]n3)o2)cc1OC do in these assays?
AmpC inh no detg: -10.2%; AmpC inh detg: -4.8%; Sm TGR block: inconclusive

What do the screens show for `O=C(COC(=O)c1ccc([N+](=O)[O-])o1)NCc1ccccc1`?
AmpC inh no detg: -22.9%

What do the screens show for `CN(C(=O)CSc1nnc(Cc2cccs2)n1C1CC1)C1CCS(=O)(=O)C1` (stereo not given)?
AmpC inh no detg: -6.0%; AmpC inh detg: 0.0%; Sm TGR block: -9.6%

What do the screens show for `Cn1c(CNC(=O)CCNC(=O)c2ccccc2)cc(=O)n(C)c1=O`?
AmpC inh no detg: -17.1%; AmpC inh detg: inconclusive; Sm TGR block: 10.4%

How did CC(=C/C(=O)O)/C=C/c1ccco1 do in these assays?
AmpC inh no detg: -8.8%; AmpC inh detg: inconclusive; Sm TGR block: 7.94µM*

Results for Cc1csc(NC(=O)/C=C/c2ccc3c(c2)OCO3)n1 ?
AmpC inh no detg: -24.6%; AmpC inh detg: -3.2%; Sm TGR block: 3.5%

How did Cc1ccc(S(=O)(=O)c2nc(Cc3ccccc3)oc2N2CCOCC2)cc1 do in these assays?
AmpC inh no detg: -14.1%; AmpC inh detg: inconclusive; Sm TGR block: 0.794µM*

What do the screens show for `O=C(CSc1n[nH]c(-c2ccc(S(=O)(=O)N3CCCCC3)cc2)n1)Nc1nccs1`?
AmpC inh no detg: 14.1µM*; AmpC inh detg: inconclusive; Sm TGR block: 3.8%

How did CCn1cc(C(=O)NC(=S)Nc2cccc(O)c2)cn1 do in these assays?
AmpC inh no detg: -0.9%; AmpC inh detg: 0.8%; Sm TGR block: inconclusive

What do the screens show for `CCCCOc1ccc(CNC(=O)C2CCCN(c3nnc(-n4c(C)ccc4C)s3)C2)cc1` (stereo not given)?
AmpC inh detg: -1.1%; Sm TGR block: -35.5%

What do the screens show for `CCOc1ccc(CNC(=O)c2ccccc2NC(=O)C2=CSCCO2)cc1`?
AmpC inh no detg: -28.6%; AmpC inh detg: inconclusive; Sm TGR block: -6.9%

What do the screens show for `O=C(NC(=S)N1CCN(Cc2ccc3c(c2)OCO3)CC1)c1ccc(Cl)cc1`?
AmpC inh no detg: -14.3%; AmpC inh detg: -12.7%; Sm TGR block: 5.2%

What do the screens show for `CCOC(=O)c1c(/N=C/c2c(O)n(-c3ccc(F)cc3)c(=S)[nH]c2=O)sc2c1CCCC2`?
AmpC inh no detg: -26.4%; AmpC inh detg: 1.6%; Sm TGR block: inconclusive

What do the screens show for `O=C(CN1CCCCCC1)Nc1ccc(Cl)cn1`?
AmpC inh no detg: -12.2%; AmpC inh detg: -5.2%; Sm TGR block: 39.8µM*

How did CCc1cc(=O)oc2c3c(c(Cl)cc12)OCN(Cc1cccc(OC)c1)C3 do in these assays?
AmpC inh detg: -4.1%; Sm TGR block: -28.6%

What do the screens show for `Cc1cc[n+](CC2OCc3ccccc3CO2)cc1`?
AmpC inh no detg: -2.3%; AmpC inh detg: -3.9%; Sm TGR block: 0.0%

What do the screens show for `CCN1C(=O)[C@H]2[C@@H](c3ccc(-c4ccc(Cl)c(Cl)c4)cc3)N[C@@](C)(C(=O)OC)[C@H]2C1=O`?
AmpC inh no detg: 24.7%; AmpC inh detg: inconclusive; Sm TGR block: inconclusive

What do the screens show for `O=[N+]([O-])c1ccc(Sc2ncc3ccccn23)nc1`?
AmpC inh no detg: -21.8%; AmpC inh detg: 7.7%; Sm TGR block: 44.7µM*

What do the screens show for `O=C(CSc1nnc(-c2cnccn2)n1Cc1ccco1)Nc1ccc(Br)cc1`?
AmpC inh detg: -1.8%; Sm TGR block: inconclusive

What do the screens show for `CCOc1ccc(C(C)=O)cc1CSc1nc2nc(C)cc(C)n2n1`?
AmpC inh no detg: 14.3%; AmpC inh detg: 0.4%; Sm TGR block: 0.6%

How did CCN(CC)S(=O)(=O)c1cccc(NC(=O)CN2C(=O)c3ccc([N+](=O)[O-])cc3C2=O)c1 do in these assays?
AmpC inh no detg: 8.91µM*; AmpC inh detg: inconclusive; Sm TGR block: -12.7%

How did COc1cc2cc(NC(C)=O)cc(NCc3ccccc3)c2cc1OC do in these assays?
AmpC inh no detg: -14.5%; AmpC inh detg: -9.3%; Sm TGR block: 35.5µM*

How did O=c1c2ccccc2nc(SCc2ccccc2)n1Cc1ccco1 do in these assays?
AmpC inh no detg: -9.5%; AmpC inh detg: 3.7%; Sm TGR block: 28.2µM*

What do the screens show for `COc1ccc(S(=O)(=O)N(C)C[C@H]2Oc3c(NC(=O)NC(C)C)cccc3C(=O)N([C@H](C)CO)C[C@@H]2C)cc1`?
AmpC inh no detg: 222.6%

How did CC(=O)N1CCC(C(=O)OCc2ccccc2F)(c2ccccc2)CC1 do in these assays?
AmpC inh no detg: 130.9%; AmpC inh detg: 2.2%; Sm TGR block: 7.7%

Results for CCOc1ccccc1NC(=O)C(CC)Sc1nc2ccsc2c(=O)n1CCC(=O)O (stereo not given) ?
AmpC inh no detg: 19.5%; AmpC inh detg: 1.6%; Sm TGR block: -7.4%

How did COC(=O)C1=C(C)N(Cc2ccc(OC)cc2)C(=O)/C1=C\c1ccco1 do in these assays?
AmpC inh no detg: -13.0%; AmpC inh detg: 11.5%; Sm TGR block: 12.6µM*

What do the screens show for `O=C(NCC(c1ccco1)N1CCc2ccccc2C1)c1ccc(Cl)c([N+](=O)[O-])c1` (stereo not given)?
AmpC inh no detg: -31.7%; AmpC inh detg: -20.3%; Sm TGR block: -34.3%

What do the screens show for `O=C(CN1C(=O)COc2ccc(S(=O)(=O)N3CCOCC3)cc21)N1CCN(c2ccccc2)CC1`?
AmpC inh detg: 9.9%; Sm TGR block: 2.5%

How did COc1ccc(CCNC(=O)c2cc(C)nc3c2c(C)nn3-c2ccc(C)cc2)cc1OC do in these assays?
AmpC inh detg: 2.3%; Sm TGR block: 2.7%

How did Cc1c(NC2(C#N)CCCC2)c(=O)n(-c2ccccc2)n1C do in these assays?
AmpC inh no detg: 0.2%; AmpC inh detg: -6.1%; Sm TGR block: 39.8µM*

What do the screens show for `Cc1cc(=O)oc2cc(NC(=S)NNC(=O)c3c(Cl)cnn3C)ccc12`?
AmpC inh no detg: -25.6%; AmpC inh detg: 7.8%; Sm TGR block: -20.8%

What do the screens show for `CCC(=O)NC(=S)Nc1ccc(S(=O)(=O)NC2CCCCC2)cc1`?
AmpC inh no detg: 12.6µM*; AmpC inh detg: 9.7%; Sm TGR block: inconclusive

What do the screens show for `COC(C(=O)N/N=C(\C)c1ccc(O)cc1)c1ccccc1` (stereo not given)?
AmpC inh no detg: -12.0%; AmpC inh detg: inconclusive; Sm TGR block: 1.6%

Results for COc1cc2c(cc1OC)C(c1ccccc1)N(C(=O)c1ccco1)CC2 (stereo not given) ?
AmpC inh no detg: 92.3%; AmpC inh detg: 3.0%; Sm TGR block: -23.8%

How did O=C(Nc1ccc(-c2nc3ccccc3[nH]2)cc1)c1ccco1 do in these assays?
AmpC inh no detg: -42.4%; AmpC inh detg: 0.3%; Sm TGR block: inconclusive

Results for O=C1NC(=O)C(=Cc2cccc(OCCOc3ccccc3)c2)C(=O)N1 ?
AmpC inh no detg: -26.7%; AmpC inh detg: 5.2%; Sm TGR block: 11.2µM*

What do the screens show for `NC(=O)c1cc(S(=O)(=O)N2CCc3ccccc3C2)cs1`?
AmpC inh no detg: 125.9%; AmpC inh detg: -5.5%; Sm TGR block: 12.5%
